Drawing on PubChem BioAssay (NCI), this text covers growth for 22 compounds.

The structures appear in SMILES notation. About 83,000 compounds went through this panel and 20% of them were active in at least one assay; those are over-represented in the sample as a whole.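 Results are percent growth after 48 hours of single-concentration exposure. 100 means growth as in untreated cells, lower positive values show inhibition; negative values down to -100 show cell death.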 The source made the active and inactive calls. The calls were made as follows: active = growth percent below 10; inactive = the rest.

In this test the test system is CCRF-CEM leukemia. Put plainly: NCI-60 one-dose screen, 48 h (100 = growth as untreated, 0 = no growth, -100 = all killed). Particulars: 10 µM unless noted.
For the compound `O=C(Nc1ccc(F)cc1)Nc1ccc(CCO)cc1`, the growth is 107% (inactive).

For `O=[N+]([O-])c1cccc(C2CC(c3ccccc3)=Nc3ccccc3S2)c1` (configuration not stated), the growth is 22.6% (inactive).

Regarding `COc1cc(-c2c3sc(=O)[nH]c3nc3c2c(=O)[nH]n3C(C)C)cc2c1OCO2`, the growth was 125% (inactive).

Consider `O=C(N/N=C/c1ccc(O)cc1O)c1cccnc1`, for which the growth was 5.78% (active).

`CCCCCCCCOC(=O)CC[C@@H](C)[C@H]1CC[C@H]2[C@@H]3[C@H](OC(=O)CCN)C[C@@H]4C[C@H](OC(=O)CCN)CC[C@]4(C)[C@H]3C[C@H](OC(=O)CCN)[C@]12C`: the growth is -37.5% (active).

With `CCOC(=O)N1CCN(c2nc(Nc3cc(C)[nH]n3)c3ccccc3n2)CC1`, the growth is 40.1% (inactive).

In the case of `Cc1ccc(C2CC3c4ccccc4C2C2CCCCN32)cc1` (configuration not stated), the growth is 92.2% (inactive).

`CC#Cc1nc2ccccc2c(=O)[nH]1`: the growth is 19.6% (inactive).

Take `COc1c(C2CC(=O)Nc3c2cnn3Cc2ccco2)cc2c(c1OC)OCO2` (configuration not stated): the growth was 10.1% (inactive).

On to `Oc1ccccc1/C=N/Nc1ccc2ccccc2n1`, for which the growth was 10.7% (inactive).

With `Cc1cc(Nc2nc(N3CCN(C)CC3)nc3ccccc23)n[nH]1`, the growth is 65.3% (inactive).

In the case of `COc1cccc2c1C(=O)c1c(O)c3c(c(O)c1C2=O)C[C@@](O)(/C(C)=N/NC(=O)c1ccc(Cl)cc1)C[C@@H]3OC1CC(N)C(O)C(C)O1` (some centres not stated), the growth was -10.8% (active).

Turning to `C#Cc1nc2ccccc2c(=O)[nH]1`, the growth is -17% (active).

On to `O=C1Nc2ccc(Br)cc2C12CC(c1ccccc1)=NN2` (configuration not stated), for which the growth is 32.3% (inactive).

Regarding `CCCCCCCCCCCCN1CCCC(C)C1` (configuration not stated), the growth was 44.7% (inactive).

Regarding `Cc1ccc(NC(=O)c2sc3nc4c(cc3c2N)C(=O)CCC4)cc1C`, the growth was 13.6% (inactive).

Consider `O=C(NC(Cc1ccccc1)C(=O)CCl)OCc1ccccc1` (configuration not stated), for which the growth is -4.62% (active).

For the compound `COc1c(Cl)cc(Cl)cc1Cl`, the growth was 110% (inactive).

Consider `COc1cc(C2CC(=O)Nc3c2cnn3Cc2ccco2)cc2c1OCCO2` (configuration not stated), for which the growth is 111% (inactive).

For `O=C1Nc2ccccc2/C1=C/C(=N/c1nnc(-c2ccc(Cl)cc2)s1)c1ccccc1`, the growth is -42.7% (active).

Consider `CC(=O)OCC(=O)C1CCC=CC1OC(C)=O` (configuration not stated), for which the growth is 99.7% (inactive).

For `c1c2c(cc3c1OCO3)Cc1cc3c(cc1Cc1cc4c(cc1C2)OCO4)OCO3`, the growth was 112% (inactive).
